Source: PubChem BioAssay (National Center for Advancing Translational Sciences (NCATS))
Only some compounds are listed: those with a hit (about 7.9% of all), similar ones and a draw of the others.
HT1080-NT tox: kills 2HG-producing HT-1080-NT fibrosarcoma cells; HT-1080-NT fibrosarcoma viability, CellTiter-Glo ATP luminescence, 48 h; Potency, µM (highest dose often 46.1 µM), actives largely listed as cytotoxic; 360,000 compounds, 1.6% hits; AID 686970;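 also: NT is the 2HG producing partner of a matched IDH1 knockdown line; nearly all actives have a fitted effect of over 55% in size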
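Fibrosarcoma NT cells, 750 per well in 5% FBS RPMI, were exposed to compound for 48 hours. Viability: CellTiter-Glo luminescence.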
SW480 rereplic: DNA re-replication induction in SW480 cells. SW480 DNA re-replication, Hoechst DNA content imaging, 48 h. 340,000 compounds, 1.8% hits. Potency, µM (series often up to 46.1 µM), hits mostly activators; also: nearly all actives have a fitted effect of over 55% in size
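Treated cells incubate 48 hr (37 C, 5% CO2), are stained 40 min with Hoechst, and nuclear fluorescence is enumerated; a rise in nuclei with high DNA signal marks re-replication.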
KB-V1 MDR tox: kills drug-selected multidrug resistant KB-V1 cells. KB-V1 MDR cells viability, CellTiter-Glo, 72 h. Potency, µM (series often up to 46.1 µM), hits mostly cytotoxic. 400,000 compounds, 3.4% hits; also: nearly all actives have a fitted effect of over 60% in size
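Readout: CellTiter-Glo luminescence, 10 min after addition. Cells: KB-V1 MDR subline, 72 h at 37 degrees C with compound. Analysis: corrected, normalized data fitted to concentration-effect curves.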
HT1080 IDH1KD tx: toxicity to HT-1080 IDH1 knockdown cells (counter line). AID 686971. 360,000 compounds, 2% hits. HT-1080 IDH1 knockdown viability, ATP luminescence, 48 h. Potency, µM (highest dose often 46.1 µM), usual class: cytotoxic
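After a 2 h attachment period, IDH1KD HT-1080 cells took pin-transferred compound for 48 h at 37 °C; ATP-based luminescence after 10 min room-temperature reagent incubation reported viability.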
KB-3-1 cytotox: kills parental KB-3-1 adenocarcinoma cells | KB-3-1 viability, CellTiter-Glo ATP luminescence, 72 h | 400,000 compounds, 1.4% hits | Potency, µM (titrated, usually from 46.1 µM), usual class: cytotoxic; also: nearly all actives have a fitted effect of over 60% in size
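Cells are dispensed, compounds pinned in, plates held at 37 °C for 72 h, then CellTiter-Glo is added and luminescence read after 10 minutes. Cell line: parental KB-3-1 in phenol-red-free DMEM, 10% FBS.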
MCF10A rereplic: inducers of DNA re-replication in MCF 10A breast cells. MCF 10A DNA re-replication, Hoechst nuclear intensity, 48 h. Potency, µM (series often up to 46.1 µM), usual class: activators. 350,000 compounds, 2.9% hits; also: nearly all actives have a fitted effect of over 50% in size
Each line names hits and unclear results; the compound was inactive in the other large screens. Calls follow the shape of the dose curve; as a rule, active = well fitted curve in the direction sought with a large enough effect; inconclusive = small, poorly fitted or top-dose-only effect, or another doubt; inactive = no such curve, though single readings can be large; an effect the other way counts as inactive or inconclusive.

COc1ccc(-c2sc3ccccc3c2-c2ccc(OCCN3CCCCC3)cc2)cc1	SW480 rereplic inconclusive, KB-V1 MDR tox inconclusive, KB-3-1 cytotox inconclusive, MCF10A rereplic inconclusive
CC(=O)c1sc2c(c1OC(=O)c1ccc(Cl)cc1)c(=O)n(-c1ccccc1)c(=S)n2-c1ccccc1	KB-V1 MDR tox 15µM, HT1080 IDH1KD tx inconclusive, KB-3-1 cytotox inconclusive, MCF10A rereplic inconclusive
Cc1cc(C)cc(NC(=O)Nc2ccc(-n3ccc(C(F)(F)F)n3)cc2)c1	HT1080-NT tox 20.6µM, SW480 rereplic inconclusive, HT1080 IDH1KD tx 23.1µM, MCF10A rereplic 20.6µM
COc1cc2c(cc1OC)C1(NCC2)C(=O)Nc2ccccc21 (stereo not given)	none
CCOc1ccc(Nc2nc3c(c(=O)[nH]2)CCCC3)cc1	SW480 rereplic inconclusive, KB-V1 MDR tox 18µM
Fc1ccc(CSc2ncnc3c2ncn3C2CCCCO2)cc1 (stereo not given)	KB-V1 MDR tox 21µM
COc1ccc(-c2nnc(N3CCOCC3)c3ccccc23)cc1	SW480 rereplic inconclusive
Cc1ccc(S(=O)(=O)NCc2nc3nc(C)cc(C)n3n2)c(C)c1	none
CCOC(=O)c1c(S(=O)(=O)N2CCN(c3cc(Cl)ccc3C)CC2)c(C)n(C)c1C	none (no result: HT1080-NT tox, SW480 rereplic, HT1080 IDH1KD tx, MCF10A rereplic)
COCCCN=CC1=C(O)CC(C)(C)CC1=O	none
CCOC(=O)C1=CN(Cc2ccc(OC)cc2)C=C(C(=O)OCC)C1c1cccs1	SW480 rereplic inconclusive, KB-V1 MDR tox inconclusive, MCF10A rereplic 18µM
O=C(CSc1cccc2cccnc12)OCC(=O)c1ccc(Br)cc1	KB-V1 MDR tox inconclusive, MCF10A rereplic inconclusive
Fc1ccc(Br)cc1C1C=C(c2ccc(Br)s2)Nc2ncnn21 (stereo not given)	HT1080-NT tox 1.3µM, SW480 rereplic 0.58µM, KB-V1 MDR tox inconclusive, HT1080 IDH1KD tx 1.2µM, KB-3-1 cytotox inconclusive, MCF10A rereplic inconclusive
Cc1cc(C)cc(NC(=O)c2cc3c(=O)n4ccccc4nc3s2)c1	SW480 rereplic 9.2µM, MCF10A rereplic inconclusive
CC(=O)Nc1ccc2c(c1)N(C(C)=O)c1ccccc1CC2	none
CCOC(=O)/C=c1\s/c(=C\c2c(OC)ccc3ccccc23)c(=O)n1CC(=O)NCC1CCCO1 (stereo not given)	HT1080-NT tox 10µM, SW480 rereplic 5.8µM, KB-V1 MDR tox 2.31µM, HT1080 IDH1KD tx 7.94µM, KB-3-1 cytotox 4.61µM, MCF10A rereplic 1.16µM
COc1cc(/C=N/NC(=O)c2cc(-c3cccc(Br)c3)nc3ccccc23)cc(OC)c1O	HT1080-NT tox inconclusive, KB-V1 MDR tox inconclusive, HT1080 IDH1KD tx 12µM, KB-3-1 cytotox inconclusive, MCF10A rereplic inconclusive
Cc1cc(C)cc(C(=O)N(c2ccccn2)C(C)c2ccco2)c1 (stereo not given)	KB-V1 MDR tox 13µM
COc1ccc(S(=O)(=O)N2CCc3ccccc32)cc1C(=O)Nc1ccc(NC(C)=O)cc1	HT1080-NT tox inconclusive, SW480 rereplic inconclusive, MCF10A rereplic 23µM
Cc1ccc(NC(=O)c2ccc(-n3cncn3)c([N+](=O)[O-])c2)cc1F	none
COc1ccc(C(=O)NC(=S)N2CCCCC2)cc1	HT1080-NT tox 0.56µM, SW480 rereplic inconclusive, HT1080 IDH1KD tx 0.79µM
CN(CC(=O)Nc1cc(S(=O)(=O)N2CCCC2)ccc1Cl)Cc1nc2ccccc2c(=O)[nH]1	none
CCc1cc(OCCN(C)C)ccc1Cl	none
CC1(C)CC(=O)c2c(nc3ccccc3c2N)C1	none
O=C1N=C(O)CN1/N=C/c1ccc(-c2ccc([N+](=O)[O-])cc2)o1	SW480 rereplic inconclusive
CCOC(=O)c1cn(Cc2cccc(Cl)c2)nn1	none
COc1cc(C(=O)NC(=S)N(CCc2ccccc2)CCc2ccccc2)cc(OC)c1OC	SW480 rereplic inconclusive, KB-V1 MDR tox 2.3µM, HT1080 IDH1KD tx inconclusive, KB-3-1 cytotox inconclusive, MCF10A rereplic inconclusive
C/C(=N\NC(=O)C(N)=O)c1ccc(NC(=O)c2cccs2)cc1	none
O=C(O)CN1C(=O)/C(=C/C=C/c2ccccc2)SC1=S	none
CC(C)(C)NC(=S)N/N=C\c1ccc(-c2ccc([N+](=O)[O-])cc2)o1	SW480 rereplic 21µM, KB-3-1 cytotox inconclusive, MCF10A rereplic 16µM
CCOc1ccc(-c2nnc(SCC(=O)NCc3ccc(C)cc3)nc2-c2ccc(OCC)c(OC)c2)cc1OC	none (no result: HT1080-NT tox, SW480 rereplic, HT1080 IDH1KD tx, MCF10A rereplic)
COc1cccc(Nc2nc(N)nc(CCl)n2)c1	HT1080-NT tox 7.3µM, SW480 rereplic 15µM, HT1080 IDH1KD tx 10µM, MCF10A rereplic 18µM
CCCNC(=O)c1nnsc1S(=O)(=O)c1ccc(Cl)cc1	HT1080-NT tox 13µM, SW480 rereplic 7.3µM, KB-V1 MDR tox 23µM, HT1080 IDH1KD tx inconclusive, KB-3-1 cytotox inconclusive, MCF10A rereplic 2.3µM
NC(N)=NN=C(c1ccc(F)cc1)c1ccc(C(F)(F)F)cc1	HT1080-NT tox 2.9µM, SW480 rereplic 6.5µM, KB-V1 MDR tox inconclusive, HT1080 IDH1KD tx 7.3µM, KB-3-1 cytotox 3.7µM, MCF10A rereplic inconclusive
Cn1cc(C(=O)C(=O)N2CCCC2)c2ccccc21	HT1080-NT tox inconclusive
Cc1ccc2[nH]c3c(c2c1)CN(C(=O)CN1CCN(Cc2ccc4c(c2)OCO4)CC1)CC3	HT1080-NT tox 21µM, HT1080 IDH1KD tx inconclusive, KB-3-1 cytotox inconclusive
CN(C)c1ccc(CC(=O)N2CCCC(c3cc(C(=O)Nc4ccc(C(C)(C)C)cc4)no3)C2)cc1 (stereo not given)	HT1080 IDH1KD tx 10µM (no result: SW480 rereplic, MCF10A rereplic)
CCOCCn1ccc2c(OCC(=O)NCCc3ccc(OC)c(OC)c3)cccc2c1=O	none
COCc1c(C(=O)N2CCN(CCOc3ccccc3)CC2)oc2ccccc12	SW480 rereplic inconclusive, KB-V1 MDR tox inconclusive
COc1ccc(CNC(=O)C2CC(c3cccc(OC)c3)=NO2)cc1 (stereo not given)	MCF10A rereplic 2.8µM
CCOc1ccc(OCC)c(NC(=O)CSc2nc3c(c(=O)n(C)c(=O)n3C)n2CC)c1	KB-V1 MDR tox inconclusive
CCN1CCN(CCCNC(=O)Cn2cc3c(n2)CCCC3)CC1	none
O=C(CSc1ccccc1)N/N=C/c1ccccc1O	HT1080-NT tox inconclusive, SW480 rereplic inconclusive, HT1080 IDH1KD tx 8.2µM
O=C(Cn1ncc2c3ccccc3n(Cc3ccccc3F)c2c1=O)NCCCN1CCCC1=O	KB-V1 MDR tox inconclusive, KB-3-1 cytotox 6.51µM
CCOc1ccc(/C=C/C(=O)NCCc2ccc(OC)c(OC)c2)cc1	KB-V1 MDR tox 16µM
CN(Cc1ccc(F)cc1)C(=O)c1cccc(S(=O)(=O)N2CCN(c3ccc(F)cc3)CC2)c1	HT1080-NT tox inconclusive, SW480 rereplic inconclusive, KB-V1 MDR tox inconclusive, KB-3-1 cytotox 13µM
COc1ccc(/C=N/Nc2cc(C)nc(-n3nc(C)cc3C)n2)cc1	HT1080-NT tox inconclusive, SW480 rereplic inconclusive, HT1080 IDH1KD tx inconclusive, KB-3-1 cytotox inconclusive, MCF10A rereplic inconclusive
C[C@H](CO)N1C[C@H](C)[C@@H](CN(C)Cc2ccncc2)Oc2c(NC(=O)Cc3ccccc3)cccc2C1=O	HT1080-NT tox inconclusive, SW480 rereplic inconclusive, HT1080 IDH1KD tx 14.6µM, KB-3-1 cytotox 16.4µM
